High-throughput results (PubChem)
Compounds with a hit are over-represented: about 5.9% of the library has one in this group of screens.
ABHD5 PLIN5 PPI: ABHD5-PLIN5 interaction inhibitors, primary screen, cell lysate, split luciferase complementation, luminescence. Split G. princeps luciferase complementation, 4 h. AID 602281, 2012. actives 0.78% (n = 360,000). inhibition, % at 4 µM. Perilipin-5 (Homo sapiens) + 1-acylglycerol-3-phosphate O-acyltransferase ABHD5 (Homo …;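 active = inhibition above the mean inhibition across every tested compound plus 3 SD, cut at about 22% in these data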;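 note: 0% = DMSO only wells and the 100% control is not disclosed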
Target sequence (Q00G26 whole entry, looked up): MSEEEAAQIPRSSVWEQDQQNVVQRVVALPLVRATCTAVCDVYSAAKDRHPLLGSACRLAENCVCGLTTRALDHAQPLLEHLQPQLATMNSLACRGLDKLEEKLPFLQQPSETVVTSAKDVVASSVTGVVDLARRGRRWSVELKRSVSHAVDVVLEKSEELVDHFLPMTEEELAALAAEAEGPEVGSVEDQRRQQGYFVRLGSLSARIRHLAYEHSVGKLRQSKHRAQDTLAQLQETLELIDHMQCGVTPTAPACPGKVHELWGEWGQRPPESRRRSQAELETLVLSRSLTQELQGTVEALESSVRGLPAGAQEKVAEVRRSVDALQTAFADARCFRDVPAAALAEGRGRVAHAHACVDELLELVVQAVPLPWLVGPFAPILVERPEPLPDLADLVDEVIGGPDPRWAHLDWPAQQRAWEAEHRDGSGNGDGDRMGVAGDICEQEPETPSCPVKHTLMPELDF
Target sequence (Q8WTS1 whole entry, looked up): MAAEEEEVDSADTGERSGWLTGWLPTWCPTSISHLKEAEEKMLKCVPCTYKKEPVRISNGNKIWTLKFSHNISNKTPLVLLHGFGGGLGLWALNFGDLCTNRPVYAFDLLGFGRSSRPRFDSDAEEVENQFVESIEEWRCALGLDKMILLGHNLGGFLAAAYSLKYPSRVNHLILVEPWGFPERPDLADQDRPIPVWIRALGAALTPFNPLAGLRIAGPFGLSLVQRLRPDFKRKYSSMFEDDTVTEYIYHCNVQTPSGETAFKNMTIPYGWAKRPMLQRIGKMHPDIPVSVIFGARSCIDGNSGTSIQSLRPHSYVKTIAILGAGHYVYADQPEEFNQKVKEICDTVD
PRMT1 inh: PRMT1 methyltransferase inhibitors, primary screen, biochemical, fluorescence polarization. Protein arginine N-methyltransferase 1 (Homo sapiens), Q99873. recombinant PRMT1, activity-based probe fluorescence polarization. inhibition, % at 2.79 µM. actives 1.3% (n = 370,000);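 active = inhibition above about 21% made by adding two undisclosed values, limit read from the data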
rCAG binder-1: binders of r(CAG) RNA repeats, primary screen, biochemical, fluorescence; inhibition, % at 3 µM; actives 1.3% (n = 370,000); r(CAG) RNA repeat, TO-PRO-1 dye displacement fluorescence;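 active = inhibition above the plate cutoff, the mean of all test compounds on that plate plus 3 SD, cut at about 35% in these data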;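 note: 0% = DMSO alone and 100% = 100 µM mitoxantrone as full dye displacement; higher means more dye released from RNA so lower well fluorescence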
LANA-H2A inh: blockers of LANA interaction with H2A/H2B – biochemical, FP readout, HTS, primary screen | cell-free LANA-H2A/H2B peptide, fluorescence polarization | inhibition, % (no concentration beside the values) | actives 0.6% (n = 320,000) | AID 2629, 2010; in the data active = inhibition mostly above about 10%, no sharp cut-off; inactive = mostly below about 6.7%
Rtt109 Vps75: inhibitors of C. albicans Rtt109/Vps75 HAT, primary screen, biochemical, ThioGlo CoA-SH fluorescence, plate reader; inhibition, % at 34.9 µM; AID 540336, 2011; Histone acetyltransferase RTT109 (Candida albicans (strain SC5314 / ATCC MYA-2876)), …; purified Rtt109/Vps75, 4 h; actives 0.16% (n = 330,000);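 active = inhibition of at least 50% in every replicate; inconclusive = best replicate reaches 50% inhibition but some replicates fall short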
ALR inh: inhibitors of human ALR sulfhydryl oxidase, primary screen, biochemical, H2O2 detection, HRP-luminol luminescence, single point. FAD-linked sulfhydryl oxidase ALR (Homo sapiens), P55789. purified ALR, DTT oxidation. inhibition, % (no concentration beside the values). actives 3.8% (n = 290,000). AID 485317, 2010;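 active = mean replicate inhibition above about 79%, with every replicate also reaching it, limit read from the data; inconclusive = only one of the two criteria met; inactive = mean below limit and not every replicate reaching it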
rCAG binder conf: small molecules binding CAG repeat RNA – biochemical, fluorescence, confirmation; shares compounds with rCAG binder-1; r(CAG) RNA repeat, TO-PRO-1 dye displacement fluorescence; inhibition, % at 3 µM; actives 70% (n = 4,300);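 active = inhibition above a per-plate cutoff, the mean inhibition of sample wells plus 3 SD, cut at about 35% in these data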;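 note: loss of TO-PRO-1 fluorescence as compound displaces dye from 1x1 AA loop RNA; 0% = DMSO only wells and 100% = 100 µM mitoxantrone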
dCAG dye counter: displacement of TO-PRO-1 from CAG DNA duplex, counter-screen for rCAG RNA repeat binder project, biochemical, fluorescence, TO-PRO-1 dye, d(CAG) DNA oligo. d(CAG) DNA oligo TO-PRO-1 dye displacement. shares compounds with rCAG binder-1. actives 94% (n = 4,300). inhibition, % at 3 µM. AID 652068, 2013;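 active = inhibition above its plate's cutoff, the mean test-well inhibition plus 3 SD, cut at about 4.8% in these data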;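 note: 0% = DNA dye mix with DMSO and 100% = 100 µM mitoxantrone; hits displace the dye from DNA and so lower well fluorescence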
DNA CAG DR: inhibitors of DNA CAG/GTC TO-PRO-1 complex, dose response, counter-screen for rCAG RNA repeat binder project, biochemical, fluorescence, TO-PRO-1 dye. shares compounds with rCAG binder-1. DNA CAG/GTC duplex TO-PRO-1 dye displacement fluorescence. IC50, µM. actives 20% (n = 250); in the data active = IC50 below about 10 µM
dCAG TOPRO ctr: TO-PRO-1 dye complex inhibitors on d(CAG) DNA, dose response, counter-screen, biochemical, fluorescence, late stage | shares compounds with rCAG binder-1 | d(CAG) DNA duplex TO-PRO-1 dye displacement | IC50, µM | actives 80% (n = 30) | AID 720649, 2013
rCAG binder-2: molecules binding r(CAG) RNA repeats, late stage dose response, late-stage follow-up, biochemical, fluorescence, dose response, powder samples; shares compounds with rCAG binder-1; actives 100% (n = 30); IC50, µM; r(CAG) RNA TO-PRO-1 dye displacement
* marks the source's active call; other numbers are inactive results; i = inactive; ? = inconclusive; / = no result shown. Unless noted, the rule behind the calls is not given here.

SMILES	ABHD5 PLIN5 PPI	PRMT1 inh	rCAG binder-1	LANA-H2A inh	Rtt109 Vps75	ALR inh	rCAG binder conf	dCAG dye counter	others
C=CCn1c(SCC(=O)Nc2ccccc2)nc2scc(-c3cccs3)c2c1=O	3.4	-0.4	10.1	1.7	0.7	-8.0	/	/
COc1cc(/C=C2\SC(=Nc3ccccc3)N(Cc3ccco3)C2=O)ccc1OC(C)C(=O)O (stereo not drawn)	6.0	-2.2	66.9*	2.1	2.0	12.6	70.6*	28.9*	DNA CAG DR=i
CC(C)CSC1=NSC2=NC(=O)/C(=C\c3cccs3)C(=N)N12	-1.7	2.2	71.7*	1.1	8.3	27.2	56.8*	21.0*	DNA CAG DR=i;dCAG TOPRO ctr=4.26*;rCAG binder-2=1.66*
CC1CCc2nc3ccc(S(=O)(=O)N4CCC(C(=O)NCc5ccccc5Cl)CC4)cc3c(C(=O)O)c2C1 (stereo not drawn)	6.2	1.7	47.0*	0.8	18.0	10.1	54.5*	20.8*
Cn1cc(CC(=O)Nc2ccc(Oc3cccnc3)cc2)c2ccccc21	/	0.9	5.5	/	/	/	/	/
O=C(OC1CCOC1=O)c1cccc(S(=O)(=O)Nc2cccc(Cl)c2)c1 (stereo not drawn)	0.5	-5.7	34.9*	-0.9	6.9	0.7	23.9	9.1*
CC(=O)Nc1ccc(S(=O)(=O)Nc2nc3ccccc3nc2Nc2cccc(S(N)(=O)=O)c2)cc1	-3.0	3.4	52.0*	4.2	6.6	-2.9	37.2*	7.6*
COC(=O)[C@]12C[C@H](CC(=O)N3CCCC3)C(=O)N(Cc3ccc(Cl)cc3Cl)C1=C[C@H](C1CCCC1)O[C@@H]2C	/	5.7	6.8	/	/	/	/	/
CCOC(=O)C1=NN(C(=O)Nc2cccc(C(F)(F)F)c2)C2C(=O)N(c3cccc(C(F)(F)F)c3)C(=O)C12 (stereo not drawn)	1.4	6.9	82.5*	-4.1	7.8	31.8	23.2	5.8*
O=C(O)CN1C(=O)/C(=C\c2cccc(OCc3ccc(Cl)cc3Cl)c2)SC1=S	-2.3	2.6	78.6*	-1.8	-4.5	98.5*	85.3*	57.5*
CCSc1nsc(NC(=O)Nc2cccc(OC)c2)n1	-2.7	-0.4	57.6*	-3.8	1.5	2.5	19.7	16.3*
COc1ccc(C(=O)NCC2CCN(C(=O)C(=O)c3cc4ccccc4o3)CC2)c(OC)c1	/	0.1	3.7	/	/	/	/	/
O=C(CSc1nc2ccccc2s1)NNC(=S)Nc1ccc(Cl)cc1	-21.7	1.0	58.2*	/	11.6	/	69.1*	30.3*
O=c1cc(-c2ccc(O)c(O)c2)oc2c1ccc1ccccc12	-1.9	13.7	57.3*	8.3	-1.3	61.6	60.9*	27.6*
CN=C(c1ccc(C)cc1)n1c(=S)nc(-c2ccc(C)cc2)n(C)c1=S	-4.9	5.9	-2.8	-0.4	-0.7	-19.1	/	/
CCOC(=O)c1ccc2c(c1)C1C=CCC1C(C(=O)OCC)N2 (stereo not drawn)	2.2	22.7*	47.4*	2.0	1.4	/	35.4*	16.8*
COc1ccc(-c2nnc(SCC(=O)Nc3cccc4ccccc34)n2Cc2ccco2)cc1	/	4.9	9.2	/	/	/	/	/
O=C(O)CCc1ccc(-c2cccs2)n1NC(=O)c1ccco1	10.6	1.8	4.8	-3.5	-0.6	/	/	/
CC(C)(C)CCNc1nc(-c2ccccn2)nnc1-c1ccccc1	/	-4.2	/	/	/	/	/	/
NC(CCc1ccccc1)c1csc(Nc2cnccn2)n1 (stereo not drawn)	-7.4	5.1	12.3	/	/	/	/	/
CCc1nnc(NS(=O)(=O)c2ccc(NC(=S)NC(=O)/C=C/c3ccc([N+](=O)[O-])cc3)cc2)s1	0.8	1.0	37.5*	4.1	-8.9	/	23.3	7.7*
C[C@@H]1CN([C@@H](C)CO)C(=O)c2cc(Br)cnc2O[C@H]1CN(C)C(=O)Nc1ccccc1	-7.0	-2.6	-0.7	/	/	/	/	/
N#Cc1ccc(C2=NC(C(F)(F)F)(C(F)(F)F)c3c(n(Cc4ccco4)c(=O)[nH]c3=O)N2)cc1	5.0	-0.9	35.9*	-0.4	6.3	96.3*	36.9*	7.1*	DNA CAG DR=>29.9;dCAG TOPRO ctr=i;rCAG binder-2=3.61*
COC(=O)c1sc(-c2ccc(C(C)(C)C)cc2)cc1NC(=O)COCC(=O)O	-4.0	3.1	63.8*	1.5	14.5	97.7*	73.0*	31.2*	DNA CAG DR=9.06*
COC(=O)[C@H](C(C)C)N(Cc1cn(Cc2ccccc2)nn1)S(=O)(=O)c1ccccc1Br	/	-1.7	-0.8	/	/	/	/	/
O=C(O)CN1C(=O)/C(=C\c2ccccc2OCc2ccc(Cl)cc2Cl)SC1=S	-10.8	9.8	79.4*	-2.5	-1.7	86.8*	89.8*	65.7*
O=C(O)c1ccccc1C(=O)c1ccc(Sc2ccc(Cl)cc2)c([N+](=O)[O-])c1	-4.4	-2.3	64.1*	2.2	-0.8	/	71.2*	32.0*
CC1=C(C#N)c2nc(N)c(C#N)c(C)c2/C1=C\c1ccc(-c2ccccc2C(=O)O)o1	5.3	14.6	46.2*	/	-3.4	/	69.4*	32.1*	DNA CAG DR=i;dCAG TOPRO ctr=2.83*;rCAG binder-2=1.11*
